Measurements published in PubChem BioAssay AID1259421 (Broad Institute, 2018).
Where “and” joins values, the source holds several entries; their conditions need not be identical. Equal values may be shown once. The campaign covered roughly 6,400 compounds. About 610 (9.5%) were called active. Cut-off read from the data, not from the text of the source: active = activity change below about -70%; inconclusive = no clear call, values can overlap the other calls; inactive = above that. Only a selection was taken, and actives are over-represented in it overall. A structure can be active in one record and inactive in another.

Assay: T. gondii ME49Luc in HeLa cells, luciferase assay, 72 h, no IFN-y (AID 1259421)
Conditions: stronger effect = lower value, concentration not given here

Question: Which activity change, negative = inhibition does the source give for `C[C@H](N)Cn1ccc2cc(F)c(Cl)cc21` here?
Answer: 7.22% (inactive)

Question: With `CC1=C[C@H]2[C@]3(O)[C@H](C)[C@@H](O)[C@@]4(O)[C@H]([C@@H]3C=C(CO)C[C@]2(O)C1=O)C4(C)C` as the compound, how does the activity change, negative = inhibition read?
Answer: -3.08% (inactive)

Question: Which activity change, negative = inhibition does the source give for `CNCC(O)c1ccc(O)cc1` (centres undefined) here?
Answer: 3.63% (inactive) and 14.9% (inactive)

Question: For `CCC(CO)NC(=O)C1C=C2c3cccc4c3c(cn4C)CC2N(C)C1` (centres undefined), which activity change, negative = inhibition is on record?
Answer: 0.967% (inactive)

Question: With `CCCCOC(=O)c1ccccc1C(=O)OCCCC` as the compound, how does the activity change, negative = inhibition read?
Answer: 3.08% (inactive) and -9.32% (inactive)

Question: For `O=C1CCCC2C3CC(CN12)[C@@H]1CCCCN1C3` (some centres undefined), which activity change, negative = inhibition is on record?
Answer: 14.8% (inactive) and -1% (inactive)

Question: Which activity change, negative = inhibition does the source give for `COC(=O)CN1CN(c2ccccc2)C2(CCN(Cc3cccc4ccccc34)CC2)C1=O` here?
Answer: -6.13% (inactive)

Question: With `CN1CCc2cc3c(cc2C1[C@@H]1OC(=O)c2c1ccc1c2OCO1)OCO3` (some centres undefined) as the compound, how does the activity change, negative = inhibition read?
Answer: 8.11% (inactive)

Question: For `CC(C)CCCC1(C)C=Cc2c(O)c3c(c(CCC(C)C)c2O1)OC12C(CC4CC1C(C)(C)OC2(CCC(C)C(=O)O)C4O)C3=O` (centres undefined), which activity change, negative = inhibition is on record?
Answer: -3.34% (inactive)

Question: Which activity change, negative = inhibition does the source give for `CC(=O)OC1CC[C@@]2(C)C(CCC3C2CC[C@]2(C)C(C4=CC(=O)OC4)C(OC(C)=O)CC32O)C1` (some centres undefined) here?
Answer: -91.6% (active)

Question: With `C[N@@+]1(CC2CC2)CC[C@]23c4c5ccc(O)c4O[C@H]2C(=O)CC[C@]3(O)[C@H]1C5` as the compound, how does the activity change, negative = inhibition read?
Answer: -5.91% (inactive)

Question: Which activity change, negative = inhibition does the source give for `CC[C@H]1CN2CCC1C[C@@H]2[C@@H](O)c1ccnc2ccc(OC)cc12` (some centres undefined) here?
Answer: 14.8% (inactive) and 8.86% (inactive)

Question: With `C#C[C@]1(O)C=C[C@H]2[C@@H]3CCC4=CC(=O)CC[C@@H]4[C@H]3CC[C@@]21CC` as the compound, how does the activity change, negative = inhibition read?
Answer: -40.4% (inactive)

Question: Which activity change, negative = inhibition does the source give for `CCCn1c(C)c(C(=O)c2cccc3ccccc23)c2ccccc21` here?
Answer: 93.6% (inactive)

Question: For `CC(=O)O[C@H]1C[C@H](O[C@H]2[C@@H](O)C[C@H](O[C@H]3[C@@H](O)C[C@H](O[C@H]4CC[C@@]5(C)C(CCC6C5C[C@@H](O)[C@]5(C)[C@@H](C7=CC(=O)OC7)CC[C@]65O)C4)O[C@@H]3C)O[C@@H]2C)O[C@H](C)[C@H]1O[C@@H]1O[C@H](CO)[C@@H](O)[C@H](O)[C@H]1O` (some centres undefined), which activity change, negative = inhibition is on record?
Answer: -75.3% (active) and -89.3% (active)

Question: With `CC(N)Cn1ccc2cc(F)c(Cl)cc21` (centres undefined) as the compound, how does the activity change, negative = inhibition read?
Answer: 4.63% (inactive)

Question: For `CC(Cc1ccc(O)cc1)NCC(O)c1cc(O)cc(O)c1` (centres undefined), which activity change, negative = inhibition is on record?
Answer: -70.6% (active) and 10.9% (inactive)

Question: Which activity change, negative = inhibition does the source give for `C[C@]12C[C@H]3S[C@H]3C[C@@H]1CC[C@@H]1[C@@H]2CC[C@]2(C)[C@@H](O)CC[C@@H]12` here?
Answer: -16.5% (inactive)

Question: For `CCN(CC)CCOC(=O)C(C)(c1ccccc1)c1ccccc1`, which activity change, negative = inhibition is on record?
Answer: 15.3% (inactive)

Question: Which activity change, negative = inhibition does the source give for `CCCCCCN1CCN(c2cccc(Cl)c2)CC1` here?
Answer: 9.58% (inactive)

Question: With `CN1C2CCC1CC(OC(c1ccccc1)c1ccccc1N)C2` (centres undefined) as the compound, how does the activity change, negative = inhibition read?
Answer: 16.3% (inactive)

Question: For `FC(F)OC(F)(F)C(F)Cl` (centres undefined), which activity change, negative = inhibition is on record?
Answer: 2.39% (inactive)

Question: Which activity change, negative = inhibition does the source give for `COc1ccc(C(=O)O)cc1OC` here?
Answer: 8.1% (inactive)

Question: Which activity change, negative = inhibition does the source give for `CO[C@H]1CCC(O[C@H]2CC([C@]3(C)CC[C@]4(C[C@H](O)[C@@H](C)[C@@H]([C@@H](C)/C=C(\C)C(=O)[C@H](C)C[C@H](C)C(=O)O)O4)O3)O[C@]3(O[C@@H](C4O[C@@](O)(CO)[C@H](C)C[C@@H]4C)C[C@@H]3C)[C@@H]2C)O[C@@H]1C` (some centres undefined) here?
Answer: -83.8% (active)

Question: With `CC1=CC[C@@H]2[C@@H](C1)c1c(O)cc(CC#CCCCNS(C)(=O)=O)cc1OC2(C)C` as the compound, how does the activity change, negative = inhibition read?
Answer: 17.8% (inactive)

Question: Which activity change, negative = inhibition does the source give for `C[C@H]1OC(O[C@H]2[C@@H](O)CC(O[C@H]3[C@@H](O)C[C@H](O[C@H]4CC[C@]5(C)C6CC[C@]7(C)[C@@H](C8=CC(=O)OC8)[C@@H](O)C[C@]7(O)[C@@H]6CC[C@@H]5C4)O[C@@H]3C)O[C@@H]2C)C[C@H](O)C1O` (some centres undefined) here?
Answer: -71.3% (active)

Question: For `CO[C@@H]1C(O)[C@H](O[C@H]2CC[C@@]3(C=O)[C@H](CC[C@@H]4[C@@H]3CC[C@]3(C)[C@@H](C5=CC(=O)OC5)CC[C@]43O)C2)OC(C)[C@@H]1O` (some centres undefined), which activity change, negative = inhibition is on record?
Answer: -73.9% (active)

Question: Which activity change, negative = inhibition does the source give for `C[C@@H]1O[C@@H](O[C@H]2CC[C@]3(C=O)C4CC[C@]5(C)[C@@H](C6=CC(=O)OC6)CC[C@]5(O)C4CC[C@]3(O)C2)[C@H](O)[C@H](O)[C@H]1O` (some centres undefined) here?
Answer: -76.4% (active)

Question: For `CC(=O)OCC1=C(C(=O)O)N2C(=O)[C@@H](NC(=O)CCCC(N)C(=O)O)C2SC1.[Zn]` (some centres undefined), which activity change, negative = inhibition is on record?
Answer: 20.4% (inactive)

Question: For `C[C@@H]1CN(Cc2ccc(F)cc2)CCN1C(=O)COc1ccc(Cl)cc1NC(N)=O`, which activity change, negative = inhibition is on record?
Answer: -3.05% (inactive)

Question: Which activity change, negative = inhibition does the source give for `CN1CC[C@@H]2CN3CCc4cccc(c43)[C@@H]2C1` here?
Answer: 3.72% (inactive)

Question: For `Cc1o[nH]c(=O)c1CC(N)C(=O)O` (centres undefined), which activity change, negative = inhibition is on record?
Answer: 3.8% (inactive)

Question: Which activity change, negative = inhibition does the source give for `CC(C)[C@]12O[C@H]1[C@@H]1O[C@]13[C@]1(O[C@H]1C[C@H]1C4=C(CC[C@@]13C)C(=O)OC4)[C@@H]2O` here?
Answer: -86.5% (active)

Question: With `C[C@]12CC[C@H](O)C[C@H]1CC[C@@H]1[C@@H]2CC[C@]2(C)[C@@H](c3ccc(=O)oc3)C[C@H]3OC132` (some centres undefined) as the compound, how does the activity change, negative = inhibition read?
Answer: -78.4% (active)

Question: With `Cc1ccc2c(c1)Cc1c(C(=O)NC3CCCCC3)nn(-c3ccc(Cl)cc3Cl)c1-2` as the compound, how does the activity change, negative = inhibition read?
Answer: -23.4% (inactive) and -2.64% (inactive)

Question: Which activity change, negative = inhibition does the source give for `C=C[C@H]1CN2CC[C@H]1C[C@@H]2[C@H](O)c1ccnc2ccccc12` here?
Answer: -7.58% (inactive)

Question: With `CN1C[C@@H](NS(=O)(=O)N(C)C)C[C@@H]2c3cccc4c3c(cn4C)C[C@H]21` as the compound, how does the activity change, negative = inhibition read?
Answer: 14.9% (inactive)

Question: Which activity change, negative = inhibition does the source give for `CC1(C)C2CC(=O)[C@]3(C)C(CC[C@@]4(C)[C@H](c5ccoc5)OC(=O)[C@H]5O[C@]543)[C@@]2(C)C(=O)C[C@H]1O` (some centres undefined) here?
Answer: -1.25% (inactive)

Question: Which activity change, negative = inhibition does the source give for `C[C@]12CCC(=O)C=C1CC[C@@H]1[C@@H]2C(=O)C[C@]2(C)C(=O)CC[C@@H]12` here?
Answer: 8.66% (inactive)
